Screening results (PubChem BioAssay)
Most compounds without a hit are left out; they make up all but 7% or so of the library.
HP1b binding inh: inhibitors of HP1-beta chromodomain binding to methylated histone tails | 390,000 tested, 0.56% active | AID 540317 | P83916 | AlphaScreen HP1-beta / biotin-H3K9me3 peptide binding | Potency, µM (top dose mostly 114 µM), without a hit: at the top dose activity change, negative = inhibition, hits mostly inhibitors; also: potency is read from the fitted curve at half-maximal effect; nearly all actives have a fitted effect of over 70% in size
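AlphaScreen: HP1-beta (50 nM) preformed 30 min with biotin-H3(1-18)K9me3 peptide (50 nM) in PBS pH 7.4, 0.01% Tween-20. Compound added for 30 min at RT, then streptavidin donor/nickel chelate acceptor beads (10 ug/mL) for 30 min.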
PI5P4K alpha inh: inhibitors of human PI5P4K alpha | 330,000 tested, 1.2% active | PI5P4Kalpha enzyme, ADP-Glo luminescence, 60 min; active compounds read low | AID 652105 | P48426 | max response, %; active = max response of -50% or lower; inconclusive = between -30% and -50%; inactive = -30% or higher; also: value at the top dose of about 77 µM; % is scaled to controls: 0 for no effect and ±100 for the full control effect
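Quantitative HTS of the MLSMR library against PI5P4Kalpha with substrate. ATP added last at 5 microM final; room temperature, 60 minutes. Remaining ATP depleted, ADP converted and read as luminescence.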
PLK1 PBD inh: blocks phosphopeptide binding to human PLK1 polo-box domain | P53350 | Plk1 PBD binding of FITC phosphopeptide, fluorescence polarization | Potency, µM, inactives show max response, negative = inhibition, actives largely listed as inhibitors | 360,000 tested, 2.8% active | AID 720504; also: potency is read from the fitted curve at half-maximal effect; series mostly up to about 57 µM; % is scaled to controls: 0 for no effect and ±100 for the full control effect; nearly all actives have a fitted effect of over 65% in size
KAT2A inh: GCN5L2 (KAT2A) acetyltransferase inhibition; Q92830; Potency, µM (top dose mostly 58.9 µM), for inactives: at the highest dose activity change, negative = inhibition, usual class: inhibitors; 390,000 tested, 0.21% active; GCN5L2 HAT assay, ThioGlo1 CoA-SH fluorescence; also: potency is read from the fitted curve at half-maximal effect; % is scaled to controls: 0 for no effect and ±100 for the full control effect
Target sequence (Q92830 whole entry, looked up): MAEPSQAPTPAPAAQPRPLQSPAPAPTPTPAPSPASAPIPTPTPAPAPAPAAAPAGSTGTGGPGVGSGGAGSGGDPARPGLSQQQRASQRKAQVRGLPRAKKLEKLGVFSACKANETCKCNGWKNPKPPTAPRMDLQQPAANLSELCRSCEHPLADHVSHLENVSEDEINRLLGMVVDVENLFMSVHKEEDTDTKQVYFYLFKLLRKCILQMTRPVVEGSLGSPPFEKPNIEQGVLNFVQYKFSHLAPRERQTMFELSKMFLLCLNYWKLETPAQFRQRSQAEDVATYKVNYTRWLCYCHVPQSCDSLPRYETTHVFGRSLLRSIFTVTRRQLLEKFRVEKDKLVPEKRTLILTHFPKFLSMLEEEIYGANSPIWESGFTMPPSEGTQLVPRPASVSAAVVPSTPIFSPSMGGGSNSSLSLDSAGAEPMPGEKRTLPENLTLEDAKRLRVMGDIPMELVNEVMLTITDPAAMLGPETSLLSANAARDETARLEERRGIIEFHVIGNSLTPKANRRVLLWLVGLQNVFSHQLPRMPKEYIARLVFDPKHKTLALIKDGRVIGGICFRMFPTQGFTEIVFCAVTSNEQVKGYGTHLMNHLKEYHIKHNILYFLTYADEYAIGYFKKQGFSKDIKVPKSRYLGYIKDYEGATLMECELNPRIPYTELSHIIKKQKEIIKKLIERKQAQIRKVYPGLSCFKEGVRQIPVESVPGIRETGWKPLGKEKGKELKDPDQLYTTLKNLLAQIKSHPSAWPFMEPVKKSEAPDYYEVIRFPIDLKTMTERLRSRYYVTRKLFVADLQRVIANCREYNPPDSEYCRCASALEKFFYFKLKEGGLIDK
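Enzyme at 20nM final was mixed with library compounds for 15 min at room temperature. Peptide H3(1-25) at 75uM, acetyl-CoA at 70uM and ThioGlo1 at 50uM were then added. Plates were read immediately and after 20 min (Ex340nm/Em540nm).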
JMJD2A Tudor: blocks the human JMJD2A Tudor domain; O75164; AlphaScreen JMJD2A-Tudor / H3K4me3 peptide binding; Potency, µM (titrated, usually from 114 µM), for inactives: top-dose activity change, negative = inhibition, hits mostly inhibitors; 390,000 tested, 4.4% active; AID 504339; also: potency is read from the fitted curve at half-maximal effect; % is scaled to controls: 0 for no effect and ±100 for the full control effect; nearly all actives have a fitted effect of over 50% in size
BAZ2B inh: inhibitors of human BAZ2B bromodomain; Q9UIF8; AlphaScreen BAZ2B-H3K14Ac peptide displacement; Potency, µM (series often up to 114 µM), for inactives: at the highest dose activity change, negative = inhibition, most hits filed as inhibitors; 360,000 tested, 4.4% active; AID 504333; also: potency is read from the fitted curve at half-maximal effect; % is scaled to controls: 0 for no effect and ±100 for the full control effect; nearly all actives have a fitted effect of over 60% in size
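Multi-concentration screen (max 110 uM) measuring displacement of acetylated histone H3 peptide from BAZ2B by AlphaScreen, using 50 nM protein, 50 nM peptide and 10 ug/mL streptavidin donor plus Ni-chelate acceptor beads.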
Starred values were filed as active, the others as inactive; u = inconclusive; x = no result shown; [ ] = another dose, or the depositor's remark. Unless noted, calls follow the shape of the dose curve; as a rule, active = well fitted curve in the direction sought with a large enough effect; inconclusive = small, poorly fitted or top-dose-only effect, or another doubt; inactive = no such curve, though single readings can be large; an effect the other way counts as inactive or inconclusive.

SMILES	HP1b binding inh	PI5P4K alpha inh	PLK1 PBD inh	KAT2A inh	JMJD2A Tudor	BAZ2B inh
CCCN(CCC)CC(C)(C)NS(=O)(=O)c1ccc(Cl)cc1	u	3.6	-0.2%	-1.6%	2.51µM*	u
COc1ccc(N2CCN(C(=O)CSc3c4c(nc5ccc(Cl)cc35)CCCC4)CC2)cc1	-26.5%	x	x	-11.6%	22.4µM*	x
O=C(CCS(=O)(=O)c1ccc2c(c1)NC(=O)CO2)NCCc1ccccc1	9.8%	3.3	18.9µM*	-1.8%	u	-18.0%
CCc1ccc(NC(=O)c2nc(S(=O)(=O)Cc3ccccc3)ncc2Cl)cc1	x	x	x	-4.5%	x	-26.5%
CCOc1cc(-c2nc(-c3ccccc3)c(-c3cc([N+](=O)[O-])ccc3C)[nH]2)ccc1O	-29.9%	-3.3	-4.0%	x	u	u
O=C(NNc1ccc(F)cc1F)C1CCC1	22.6%	-2.3	3.1%	-1.0%	-6.4%	1.9%
CCc1ccc(CNc2ccc3c(c2)ncn3CC)cc1	u	-8.7	-2.0%	-5.4%	44.7µM*	u
COc1ccc(C2N(c3ccc(C)cc3)CCN2c2ccc(C)cc2)cc1O	-16.1%	-0.5	-5.3%	-10.5%	28.2µM*	31.6µM*
CCc1nn(Cc2ccc(Cl)cc2)c(=O)c2cc3cc(C)ccc3n12	17.1%	x	x	-0.2%	u	3.3%
Clc1cccc(CN2CCCCCC2)c1	-36.8%	-3.0	-4.5%	-3.0%	39.8µM*	u
O=C(CCN1C(=O)/C(=C\c2ccccc2)SC1=S)N1CCOCC1	26.6%	3.2	0.0%	-3.7%	-12.4%	-0.5%
CC(C)(C)NC(=O)NC(=O)COc1ccc(Br)cc1Br	68.3%	0.4	-0.2%	-7.7%	12.0%	6.9%
Cc1ccc(C(=O)OCC(=O)c2ccc(CC(=O)N3CCOCC3)s2)c(C)c1	-36.4%	u	-21.1%	u	12.6µM*	50.1µM*
CN(C)c1ccc(C(=O)NCc2ccc3c(c2)CCN3C(=O)c2ccccc2)cc1	9.8%	x	x	-20.2%	u	9.9%
C/[N+]([O-])=C\c1cccc(OCCN2CCN(c3ncc(C(F)(F)F)cc3Cl)CC2)c1	4.4%	-5.5	11.9µM*	-25.7%	u	u
CSc1ccccc1OCc1cc(C(=O)N2CCc3[nH]cnc3C2c2ccccn2)no1 (configuration not stated)	u	-3.8	-5.9%	u	17.8µM*	56.2µM*
CC(C)Cc1nn2c(=O)cc(COC(=O)c3ccc(NC(=O)CCc4ccccc4)cc3)nc2s1	0.5%	x	x	-3.6%	-31.5%	-1.2%
CN(C)/N=C/C=C1\CC/C(=C\c2ccc(F)c(F)c2)C1=O	23.5%	0.4	-15.1%	x	u	x
CC1(C(=O)NS(=O)(=O)c2cccc(C#N)c2)CCN1C(=O)CC1CC1 (configuration not stated)	x	4.3	-9.7%	x	x	x
CN(C)/C=N/c1nc2nccc(-c3ccccc3)n2n1	-7.8%	-12.2	26.7µM*	u	-5.3%[11.4 µM]	5.3%
C/C(CCc1oc2ccccc2c1-c1ccc(C)o1)=N/O	-28.2%	19.1	-17.5%	-6.7%	56.2µM*	u
COCCn1c(SCCCc2ccccc2)nc2c1c(=O)[nH]c(=O)n2C	-10.5%	-3.4	u	-6.4%	-1.9%	9.1%
Cn1c(SCC(=O)N/N=C/C=C\c2ccco2)nc2ccccc21	u	u	u	-6.1%	56.2µM*	u
COc1ccc(/C=C/C(=O)c2ccccc2O)cc1	-21.0%	-1.7	-9.7%	-6.7%	63.1µM*	u
Cc1cc(C)nc(NC2=NCCN2C(=O)NC2CCCCC2)n1	0.8%	u	7.52µM*	3.1%	-13.7%[11.4 µM]	6.1%
CN1CCN(Cc2coc3c(Cl)cc(Cl)cc3c2=O)CC1	u	-6.8	-16.5%	-7.2%	8.91µM*	50.1µM*
O=C(NCCCn1ccnc1)/C(=C/c1ccco1)NC(=O)c1ccco1	u	-7.0	-13.1%	-5.7%	u	-35.5%
